Screening data: PubChem, National Center for Advancing Translational Sciences (NCATS)
Nrf2 activator: activates Nrf2 signaling | AREc32 ARE-luciferase reporter (MCF7-derived line), luminescence, 24 h | 410,000 compounds, 0.31% hits | Potency, µM (highest dose often 46.1 µM), without a hit: at the highest dose activation, hits mostly activators | AID 624171; further: potency means the concentration at half of the fitted maximal effect; % of control where 0% means no effect; nearly all actives have a fitted effect of over 65% in size
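Luciferase luminescence (Steady-Glo, 30 min at room temperature) served as the read-out of ARE activation in AREc32 cells treated with compounds for 24 hr at 37 deg C.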
Nrf2 inh: Nrf2 pathway inhibition. Potency, µM (doses to about 46 µM), for the others: at the top dose activity change, negative = inhibition, hits mostly inhibitors. 360,000 compounds, 2.1% hits. AID 504444. A549 ARE-Fluc reporter, luciferase luminescence, 18-24 h; further: potency means the concentration at half of the fitted maximal effect; on the % scale 0 is the no-effect control and ±100 the full control effect; nearly all actives have a fitted effect of over 60% in size
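Reporter: ARE-Fluc in A549. Exposure: 18-24 h, 37 °C, 5% CO2, 5% FBS OPTI-MEM. Readouts: fluorescent cytotoxicity (CellTiter-Fluor), then luminescent Nrf2 signal after BugLite.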
LDHA inh: LDHA (human) enzyme inhibition. activity change, % (values are at about 110 or 230 µM). purified LDHA, NADH/diaphorase-resazurin fluorescence; active compounds read low. 480,000 compounds, 0.15% hits; in the data active means activity change below about -30%; inconclusive means mostly about -25% to -30%;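 further: plate controls were DMSO wells for no effect and wells without enzyme for full effect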
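Resorufin fluorescence (ex540/em590), read at 0 and 20 min after diaphorase/resazurin addition, reports the NADH left after a 5 min room-temperature reaction of 2 nM human LDH5 with 0.06 mM NADH and 0.2 mM pyruvate.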
12-LOX inh: ALOX12 (human) lipoxygenase inhibition | P18054 | purified 12hLO, xylenol orange hydroperoxide absorbance | Potency, µM (titrated, usually from 108 µM), without a hit: top-dose activity change, negative = inhibition, usual class: inhibitors | 580,000 compounds, 1.1% hits; further: potency means the concentration at half of the fitted maximal effect; on the % scale 0 is the no-effect control and ±100 the full control effect
Target sequence (P18054 whole entry, looked up): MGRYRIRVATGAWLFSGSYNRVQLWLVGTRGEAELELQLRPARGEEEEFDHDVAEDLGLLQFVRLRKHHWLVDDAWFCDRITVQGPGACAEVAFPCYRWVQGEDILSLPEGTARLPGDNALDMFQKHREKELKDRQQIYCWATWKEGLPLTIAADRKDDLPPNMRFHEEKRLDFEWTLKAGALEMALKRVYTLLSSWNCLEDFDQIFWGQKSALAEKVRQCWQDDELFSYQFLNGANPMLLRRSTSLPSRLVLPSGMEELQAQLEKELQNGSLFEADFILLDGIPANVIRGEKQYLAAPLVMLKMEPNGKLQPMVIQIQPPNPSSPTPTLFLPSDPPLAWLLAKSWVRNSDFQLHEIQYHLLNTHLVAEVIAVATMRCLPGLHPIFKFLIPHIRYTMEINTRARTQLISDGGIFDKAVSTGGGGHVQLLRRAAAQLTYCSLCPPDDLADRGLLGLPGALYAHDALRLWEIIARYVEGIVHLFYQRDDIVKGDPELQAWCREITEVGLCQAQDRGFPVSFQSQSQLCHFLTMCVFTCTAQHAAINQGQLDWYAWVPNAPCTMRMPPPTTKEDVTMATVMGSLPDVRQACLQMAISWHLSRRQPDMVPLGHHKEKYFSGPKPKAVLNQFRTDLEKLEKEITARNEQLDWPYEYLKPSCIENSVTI
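Purified human 12hLO at 150 nM in 25 mM Hepes, 0.01% Triton X-100, pH 7.0, preincubated 15 min at room temperature with compound. Reaction started with 40 uM arachidonic acid, 30 min at room temperature. Hydroperoxide measured by Fe-xylenol orange, 573/405 nm absorbance ratio.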
A549 viability: kills or reduces viability of A549 cells in Nrf2 counter-screen. A549 ARE-Fluc cells, CellTiter-Fluor viability, 18-24 h. AID 504648. 390,000 compounds, 0.16% hits. Potency, µM (series often up to 46 µM), inactives show at the top dose activity change, negative = cytotoxicity, hits mostly inhibitors; further: potency means the concentration at half of the fitted maximal effect; on the % scale 0 is the no-effect control and ±100 the full control effect
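Cytotoxicity counterscreen: CellTiter-Fluor fluorescence was measured in A549 ARE_Fluc cells after 18-24 h of compound exposure in a concentration series. The subsequent BugLite luminescent read reports ARE-luciferase activity.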
ERG-DNA inh: blocks human ERG Ets domain binding to DNA | 370,000 compounds, 0.028% hits | AID 624246 | fluorescence polarization, His-ERG Ets domain / labelled DNA | Potency, µM (highest dose often 76.9 µM), inactives show top-dose FP activity, negative = inhibition, usual class: inhibitors; active means well fitted inhibition curve with a large enough effect in the polarisation, with a control signal flat; inconclusive means small, poorly fitted or top-dose-only effect, or effect the other way, or a change in a side signal; inactive means no such curve, though single readings can be large or run the other way; the % refers to the polarisation;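 further: polarization taken with two DNA probes labelled with fluorescein and Texas red; potency means the concentration at half of the fitted maximal effect; % of control where 0% means no effect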
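His-tagged ERG Ets domain (1 uM in the protein solution; 300mM KCl, 50mM Tris-HCl, 1mM EDTA, 1mM DTT, pH 7.5) received compound, then a probe mix of 5 nM fluorescein-DNA and 100nM Texas-615-DNA. Fluorescence polarization was read for both dyes.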
* = called active by the depositor; [ ] = remark or other dose. Sampled rows, rich in hits. Any-hit rate of the full collection: about 2.7%. Unless noted, the call rests on the fitted dose curve; in most records, active means well fitted curve in the direction sought with a large enough effect; inconclusive means small, poorly fitted or top-dose-only effect, or another doubt; inactive means no such curve, though single readings can be large; an effect the other way counts as inactive or inconclusive.

How did C=CCC[C@@H](Cc1ccc(F)cc1)C(=O)OC[C@H](Cc1c[nH]c2ccccc12)NC(=O)[C@H](CC=C)CC(=O)NCCO do in these assays?
Nrf2 activator: -5%; Nrf2 inh: -11%; LDHA inh: 4; 12-LOX inh: -15%; A549 viability: -11%; ERG-DNA inh: 0%

What do the screens show for `CC(Oc1ccc(Cl)cc1Cl)C(=O)NC(c1ccccc1)c1ccccc1` (stereo not given)?
LDHA inh: 6; 12-LOX inh: inconclusive

How did CC1CCc2onc(C(=O)N3CCN(c4ccc(Cl)cc4)CC3)c2C1 (stereo not given) do in these assays?
Nrf2 activator: 0%; Nrf2 inh: 21µM*; LDHA inh: 2; 12-LOX inh: -3%; A549 viability: -4%; ERG-DNA inh: -4%

What do the screens show for `NC(=O)COC(=O)c1cc(-c2ccco2)nc2ccccc12`?
Nrf2 activator: 3.5µM*; Nrf2 inh: 1%; LDHA inh: -18; 12-LOX inh: 28µM*; A549 viability: -3%; ERG-DNA inh: 3%

Results for CC(C)C(=O)Nc1cccc(NC(=S)NC(=O)c2ccc(Cl)cc2)c1 ?
Nrf2 activator: 4%; Nrf2 inh: inconclusive; LDHA inh: -6; 12-LOX inh: -23%; A549 viability: inconclusive; ERG-DNA inh: 6%

Results for CSC1=C(C#N)C(c2ccc3c(c2)OCO3)C2=C(CCCC2=O)N1 (stereo not given) ?
Nrf2 activator: 0%; Nrf2 inh: -9%; LDHA inh: -5; 12-LOX inh: 0%; A549 viability: -11%; ERG-DNA inh: 2%

What do the screens show for `Cc1c(Cl)cnc(NC(=O)COC(=O)CNC(=O)c2ccccc2)c1Cl`?
Nrf2 activator: 0%; Nrf2 inh: 0%; LDHA inh: 0; 12-LOX inh: inconclusive; A549 viability: 3%; ERG-DNA inh: 3%

What do the screens show for `Cc1cc(C(=O)CSc2nc(N)cc(N)n2)c(C)n1CC1CCCO1` (stereo not given)?
Nrf2 activator: 0%; Nrf2 inh: inconclusive; LDHA inh: -6; 12-LOX inh: 0%; A549 viability: -6%; ERG-DNA inh: -5%

What do the screens show for `Cc1nn(CCc2nn[nH]n2)c2nc(-c3ccc(Br)cc3)cc(C(F)(F)F)c12`?
Nrf2 activator: 0%; Nrf2 inh: 21µM*; LDHA inh: -8; 12-LOX inh: -17%; A549 viability: inconclusive; ERG-DNA inh: -2%

What do the screens show for `COc1ccc2c(c1)[N+](C)(C)C(C)(C)C=C2C`?
Nrf2 activator: -1%; Nrf2 inh: 0%; LDHA inh: 6; 12-LOX inh: 32µM*; A549 viability: 0%; ERG-DNA inh: 14%

How did O=C(c1ccc2c(c1)OCO2)N1CCn2c(nnc2C2CCCNC2)C1 (stereo not given) do in these assays?
12-LOX inh: 2%[6.33 µM]

What do the screens show for `O=C(NN1C(=O)c2cc(Br)ccc2NC1c1cc(Br)cc(Br)c1O)c1ccncc1` (stereo not given)?
Nrf2 activator: 1%; Nrf2 inh: 1%; LDHA inh: 1; 12-LOX inh: 50µM*; A549 viability: -5%; ERG-DNA inh: 3%

Results for O=c1[nH]c(=S)[nH]c2sccc12 ?
Nrf2 activator: 0%; Nrf2 inh: 12%; LDHA inh: -3; 12-LOX inh: 8.9µM*; A549 viability: 5%; ERG-DNA inh: 9%

Results for CN1C(=O)C(C2(O)C(=O)N(Cc3ccccc3)c3cc(Br)ccc32)c2ccccc21 (stereo not given) ?
12-LOX inh: -5%

What do the screens show for `COc1cccc(C2CCCN2Cc2cc(=O)oc3cc(OC)ccc23)c1` (stereo not given)?
LDHA inh: 8; 12-LOX inh: 45µM*

How did CC(=O)c1c(C)[nH]c(C(=O)CSc2ncnc3sc(-c4ccccc4)cc23)c1C do in these assays?
Nrf2 activator: 0%[9.22 µM]; Nrf2 inh: 5.2µM*; LDHA inh: -1; 12-LOX inh: -2%; A549 viability: -7%; ERG-DNA inh: 2%

How did Cc1ccccc1NS(=O)(=O)c1ccc2[nH]cc(C(=O)NC3CCCCC3)c(=O)c2c1 do in these assays?
Nrf2 activator: 0%; LDHA inh: 5; 12-LOX inh: 5%; A549 viability: -8%; ERG-DNA inh: -2%

Results for FC(F)(F)c1ccc(Cl)c(N/N=C/c2ccc(OCc3ccccc3)cc2)c1 ?
LDHA inh: -4; 12-LOX inh: 2.5µM*

How did CC(C[N+](C)(C)C)OC(=O)c1ccc2c(c1)OCO2 (stereo not given) do in these assays?
LDHA inh: -5; 12-LOX inh: 25µM*

Results for CN(Cc1ccccc1F)C(=O)c1cccc(NC(=O)CC2SC(N3CCCCC3)=NC2=O)c1 (stereo not given) ?
Nrf2 activator: 4%; Nrf2 inh: 18µM*; LDHA inh: -3; 12-LOX inh: -26%; A549 viability: -11%; ERG-DNA inh: 39%

Results for COc1cccc(/C=C/C(=O)c2ccc(O)c(CCCl)c2)c1 ?
LDHA inh: -1; 12-LOX inh: inconclusive

What do the screens show for `O=C(NC(=S)NCc1ccccc1)c1ccc(Br)cc1`?
Nrf2 activator: 2%; Nrf2 inh: 4%; LDHA inh: -2; 12-LOX inh: -104%; A549 viability: 1%; ERG-DNA inh: 0%

Results for CCN(CC)c1ccc(NC(=S)Nc2cccc(C)c2)cc1 ?
LDHA inh: 75; 12-LOX inh: inconclusive

How did COc1cc(/C=C2\CC(C(C)(C)C)C/C(=C\c3cc(OC)c(OC)c(OC)c3)C2=O)cc(OC)c1OC (stereo not given) do in these assays?
Nrf2 activator: inconclusive; Nrf2 inh: 5.8µM*; LDHA inh: -1; 12-LOX inh: 0%; A549 viability: 8.2µM*; ERG-DNA inh: 21%

What do the screens show for `Cc1c(C(=O)Nc2cc(F)ccc2F)sc2nc(-c3ccccc3)cn12`?
LDHA inh: 9; 12-LOX inh: -43%

What do the screens show for `O=C(Nc1ccc(F)cc1F)Nc1cc(C(=O)NCc2cccc(F)c2)ccc1N1CCOCC1`?
LDHA inh: -3; 12-LOX inh: inconclusive

Results for COc1ccc(NC(=O)[C@H](C)NC(N)=O)cc1S(=O)(=O)Nc1cc(C)ccc1Br ?
Nrf2 activator: 0%; Nrf2 inh: 2%; LDHA inh: -4; 12-LOX inh: -3%; A549 viability: -7%; ERG-DNA inh: -8%

What do the screens show for `O=C(Nc1cccc(F)c1)C1CCCN(C(=O)c2ccc(Cl)cc2)C1` (stereo not given)?
Nrf2 activator: 15%; Nrf2 inh: 7.3µM*; LDHA inh: -1; 12-LOX inh: 169%; A549 viability: -11%; ERG-DNA inh: 1%

How did CCOC(=O)c1sc2nc(CSc3ccccc3)nc(N3CCC(C(N)=O)CC3)c2c1C do in these assays?
Nrf2 activator: 0%; Nrf2 inh: 21µM*; LDHA inh: 0; 12-LOX inh: -23%; A549 viability: 4%; ERG-DNA inh: 1%

Results for Cc1ccc(Nc2nc(NCC3CC3)nc3ccsc23)c(C)c1 ?
Nrf2 activator: -1%; LDHA inh: -1; 12-LOX inh: 40µM*
